Bioassay records (PubChem)
Nrf2 block = blocks Nrf2 signaling | A549 ARE-Fluc reporter, luciferase luminescence, 18-24 h | Potency, µM (highest dose often 46 µM), hits mostly inhibitors | actives 2.1% (n = 360,000) | AID 504444; also: nearly all actives have a fitted effect of over 60% in size
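In this cell-based qHTS, ARE-driven firefly luciferase in A549 cells reports Nrf2 activity; the luminescent signal after BugLite lysis is the measured value, with a prior CellTiter-Fluor read for cell health.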
TGFb inhibitor = inhibitors of TGF-b signaling. HepG2 CAGA-GFP TGF-b/SMAD3 reporter, GFP fluorescence, 18 h; TGF-beta stimulated, 500 pg/mL final. Potency, µM (highest dose often 46.1 µM), actives largely listed as inhibitors. actives 1.2% (n = 410,000). AID 588855; also: nearly all actives have a fitted effect of over 65% in size
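HEPG2 CAGA-GFP cells (1000/well, DMEM with 1% FBS) were pre-incubated 2 h at 37 degrees C, given compound by pin tool, then stimulated with TGF-beta at 500 pg/mL final for 18 h before per-cell GFP fluorescence imaging.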
ATXN2 expr inh = reduces ATXN2 reporter expression in HEK-293 cells | HEK-293 ATXN2-luciferase reporter, luminescence, 24 h | Potency, µM (top dose mostly 57 µM), most hits filed as inhibitors | actives 0.72% (n = 360,000); also: nearly all actives have a fitted effect of over 55% in size
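qHTS (up to 57 uM final) was run with 24 h compound exposure of reporter cells at 37 °C. Each well was multiplexed: SteadyGlo luminescence measured ATXN2-luciferase expression after a fluorogenic Gly-Phe-AFC viability readout (25 uM final).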
ATXN viability = reduces viability in counter-screen for ATXN expression inhibitors | AID 651635 | actives 0.49% (n = 400,000) | S2 cells (HEK-293 line with an ATXN2-luciferase reporter) viability, CellTiter-Fluor protease fluorescence, 24 h | Potency, µM (highest dose often 56.7 µM), usual class: cytotoxic; also: nearly all actives have a fitted effect of over 40% in size
HepG2 tox = counter-screen for TGF-b inhibitors: cytotoxicity in HepG2 cells; AID 588856; HepG2 CAGA-GFP viability, ATP luminescence, 18 h; Potency, µM (top dose mostly 46.1 µM), most hits filed as cytotoxic; actives 0.76% (n = 410,000)
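HepG2 CAGA-GFP cells (1000/well, DMEM with 1% FBS) received compound, then TGF-beta at 500 pg/mL final, and were incubated 18 hours at 37 degrees C. Viability was read by CellTiter-Glo luminescence. Media-only wells were set as complete cell-killing and DMSO as no toxicity.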
A549 tox = A549 cytotoxicity, counter-screen for Nrf2 inhibitors; A549 ARE-Fluc cells, CellTiter-Fluor viability, 18-24 h; Potency, µM (series often up to 46 µM), usual class: inhibitors; actives 0.16% (n = 390,000)
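A549 ARE_Fluc cells in 5% FBS OPTI-MEM were exposed to compounds in concentration-response for 18-24 h at 37 deg C. Viability was read by CellTiter-Fluor fluorescence (Ex 405/Em 525) after 30 min, before the luciferase read.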
A number is an active result; - = inactive; ? = inconclusive; . = not tested or not shown; ! = not active in a repeat; [ ] = another dose, or the depositor's remark. Only some compounds are listed: those with a hit (about 3.8% of all), similar ones and a draw of the others. Calls follow the shape of the dose curve; as a rule, active = well fitted curve in the direction sought with a large enough effect; inconclusive = small, poorly fitted or top-dose-only effect, or another doubt; inactive = no such curve, though single readings can be large; an effect the other way counts as inactive or inconclusive.

SMILES	Nrf2 block	TGFb inhibitor	ATXN2 expr inh	ATXN viability	HepG2 tox	A549 tox
Cc1ccc(CNC(=O)c2cnc(N3CCCCC3)c3ccccc23)cc1	.	11.2µM	.	.	-	-
OC[C@@H]1[C@@H](c2ccc(Cl)cc2)C(c2cccc(Cl)c2)=NN1c1ccccc1	?	11µM	?	.	13µM	?
O=C(Nc1cc(C(F)(F)F)ccc1Cl)c1ccc(NC(=O)C(F)(F)F)cc1	?	?	-	-	-	-
COc1ccccc1NS(=O)(=O)c1cc(NC(=O)c2cccnc2)ccc1N1CCCCC1	21µM	?	?	?	-	-
Cc1c(Cl)cccc1NC(=O)CCC(=O)N/N=C/c1ccc[nH]1	18.4µM	-	-	?	-	?
CCN(CC)S(=O)(=O)c1ccc2c(c1)N(CC(=O)NCCCN1CCN(c3cc(C)ccc3C)CC1)C(=O)CO2	.	?	32µM	16µM	16µM	-
CCCOC(=O)c1cccc(Nc2nc(-c3cccnc3)nc3ccccc23)c1	?	18µM	?	.	16µM	-
COc1ccc(C(=O)C2C(=O)C(=O)N(Cc3ccco3)C2c2cccs2)cc1 (stereo unspecified)	-	-	.	.	-	-
CC(C)c1ccc2[nH]c(O)c(N=NC(=O)c3cccc(S(=O)(=O)Nc4ccccc4Cl)c3)c2c1	?	-	-[11.3 µM]	-	-	-
Cc1ccc(CNC(=O)CN(c2cc(C)cc(C)c2)S(=O)(=O)c2c(C)noc2C)cc1	-	-	-	-	-	-
COc1cccc(-c2nc(SCC(=O)NC3CCCC3)c(-c3ccc(C)cc3)[nH]2)c1	?	?	.	.	-	?
COc1cccc(NC(=O)CSc2nc3c(sc4ccccc43)c(=O)n2CCCN2CCCC2)c1	-	?	.	22µM	-	-
COc1ccc2oc(C(=O)NCCN3CCOCC3)c(C)c2c1OC	-	-	-	-	-	-
O=C(CCl)Nc1cccc(Oc2ccccc2)c1	-	8.9µM	9.5µM	.	-	-
Cc1ccc(C(=O)N/C(=C/c2ccc(-c3cc(C(F)(F)F)ccc3Cl)o2)C(=O)NCc2cccnc2)cc1	?	13µM	-	-	-	-
O=C(Nc1ccnn1C1CCN(Cc2c[nH]c3ccccc23)CC1)c1ccccc1	-	-	-	-	-	-
O=C(NCc1ccccc1)C1Nc2ccc(OC(F)(F)F)cc2C2C=CCC12 (stereo unspecified)	-	?	-	-	-	-
COC(=O)c1cc(S(=O)(=O)N2CCN(C(=O)c3ccco3)CC2)cn1C	-	-	.	-	-	-
CCOC(=O)C1Nc2ccc(C(F)(F)F)cc2C2c3ccccc3CC12 (stereo unspecified)	?	?	25.1µM	?	-	?
CC(NC(=O)COc1ccc(Br)cc1)C1CCCO1 (stereo unspecified)	-	-	-	-	-	-
Cc1cc([N+](=O)[O-])nn1CC(=O)N(C)C1CCCCC1	-	-	-	-	-	-
Cc1ccc(F)c(NC(=O)/C(C#N)=C(\O)c2ccc(C(C)(C)C)cc2)c1	-	13µM	.	-	13µM	?
COCCCNc1nc2ccccc2nc1NS(=O)(=O)c1cc(Cl)ccc1Cl	21µM	-	.	.	-	-
CCc1ccc(N(CC)C(=O)c2sc3nc4n(c(=O)c3c2C)CCCC4)cc1	-	?	.	.	-	-
COc1ccc(-n2c(CCc3ccccc3)nnc2SCC(=O)NCc2ccccc2)cc1	-	-	-	-	-	-
Cn1c(=O)c2c(ncn2CC(=O)Nc2cc(S(=O)(=O)N3CCCCC3)ccc2Cl)n(C)c1=O	21µM	?	-	-	-	-
COc1cccc(-c2ccc3c(N)c(C(=O)Nc4ccccc4C)sc3n2)c1	.	?	?	.	-	?
Cc1nc(SCC(=O)N2CCOCC2)c2c(C)c(C)sc2n1	-	-	-	-	-	-
CCC(=O)NC(=S)Nc1cccc(Cl)c1N1CCCCC1	.	14.1µM	-	-	-	-
